According to PubChem BioAssay AID743314 (Broad Institute, 2014):
Potency and affinity values are given separately. Results filed as inconclusive are left out.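 The calls were made as follows: active = fitted half-maximal concentration no higher than twice the top tested dose, in every repeat run; inconclusive = repeat runs disagree, poor fit, or flat partial inhibition; inactive = the rest.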

target: Endoplasmic reticulum aminopeptidase 1 (Homo sapiens) (UniProt Q9NZ08); assay: ERAP1 aminopeptidase inhibitors, dose response, biochemical, cherry-pick, set 2, plate reader (AID 743314); conditions: Recombinant ERAP1, Leu-AMC fluorescence, 60 min; series mostly up to 11 µM; activity change, negative = inhibition: at the top concentration;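 also: 0% = neutral control wells and -100% = L-leucinethiol positive control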
Sequence (Q9NZ08 whole entry, looked up): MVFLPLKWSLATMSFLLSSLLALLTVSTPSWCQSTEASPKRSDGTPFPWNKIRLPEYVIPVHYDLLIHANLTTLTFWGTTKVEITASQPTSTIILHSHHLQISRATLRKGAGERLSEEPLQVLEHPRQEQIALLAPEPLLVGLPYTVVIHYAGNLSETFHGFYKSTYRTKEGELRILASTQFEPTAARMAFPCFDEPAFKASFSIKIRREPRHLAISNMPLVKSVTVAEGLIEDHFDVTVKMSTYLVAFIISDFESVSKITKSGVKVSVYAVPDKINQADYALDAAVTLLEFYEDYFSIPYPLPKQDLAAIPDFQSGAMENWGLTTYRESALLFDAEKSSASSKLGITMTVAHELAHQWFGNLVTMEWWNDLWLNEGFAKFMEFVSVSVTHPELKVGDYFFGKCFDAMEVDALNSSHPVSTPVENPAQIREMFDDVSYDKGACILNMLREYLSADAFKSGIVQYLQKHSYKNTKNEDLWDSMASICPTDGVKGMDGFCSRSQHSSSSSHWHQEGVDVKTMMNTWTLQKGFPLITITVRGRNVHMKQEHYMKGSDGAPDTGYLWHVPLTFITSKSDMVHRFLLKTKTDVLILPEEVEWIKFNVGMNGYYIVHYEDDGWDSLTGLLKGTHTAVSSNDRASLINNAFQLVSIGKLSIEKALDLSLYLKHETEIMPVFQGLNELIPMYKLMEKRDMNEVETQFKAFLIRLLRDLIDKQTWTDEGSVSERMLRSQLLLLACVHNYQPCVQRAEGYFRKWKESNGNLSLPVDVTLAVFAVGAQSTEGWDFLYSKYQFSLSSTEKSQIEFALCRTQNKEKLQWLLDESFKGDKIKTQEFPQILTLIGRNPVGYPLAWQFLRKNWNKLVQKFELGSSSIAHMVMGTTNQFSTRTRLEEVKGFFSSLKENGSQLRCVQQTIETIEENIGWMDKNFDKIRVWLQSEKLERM

Activity change, negative = inhibition, inactive:
C[C@H](NC(=O)C[C@H]1CC[C@H]2[C@@H](COC[C@H](O)CN2C(=O)Nc2ccccc2)O1)c1ccccc1 46.1%, Cc1noc(C)c1NC(=O)N(C)C[C@@H]1Oc2c(NC(=O)Nc3ccccc3)cccc2C(=O)N([C@H](C)CO)C[C@@H]1C 47%, COc1ccc(CN(C)C[C@H]2Oc3c(NC(=O)NC4CCCCC4)cccc3C(=O)N([C@H](C)CO)C[C@@H]2C)cc1 13.5%, O=C(CSc1n[nH]c(-c2cccs2)n1)NC1CCS(=O)(=O)C1 (stereo not drawn) -13.5%, COc1ccc2c3c(n(C)c2c1)[C@@H](CO)N(C)CC31CN(C(=O)c2cccnc2)C1 27.8%, CN1[C@@H]2c3ccc(/C=C/c4ccccc4)c(=O)n3C[C@@H]2[C@@H](CO)[C@@H]1C(=O)N1CCCCC1 5.69%, C[C@H](CO)N1C[C@H](C)[C@H](CN(C)C)Oc2c(NC(=O)Nc3ccc(C(F)(F)F)cc3)cccc2C1=O 61.3% [at 5.6 µM], CN(C)C(=O)[C@H]1[C@H](CO)[C@H]2Cn3c(cccc3=O)[C@@H]1N2CC1CCCC1 31.6%, Cc1ccc(CN2C(=O)CCC2C(=O)NCCN2CCN(c3cccc(Cl)c3)CC2)cc1 (stereo not drawn) 5.74%, CNC[C@H]1Oc2c(NC(=O)Nc3ccc(F)cc3)cccc2C(=O)N([C@@H](C)CO)C[C@@H]1C 40%, CN1CCN(S(=O)(=O)c2cccc(C(=O)N(C)CC(=O)Nc3ccc(F)c(F)c3F)c2)CC1 3.77%, COc1ccc(CNCc2c(O)c(Cl)cc3c(C)c(C)c(=O)oc23)c(OC)c1 83.8% [at 5.6 µM], O=C(c1ccc(F)cc1)N1CC2(C1)[C@@H](c1ccccc1)[C@@H](CO)N2Cc1ccccn1 27.3%
